# From publication PMC11102866, “Nucleosome-bound NR5A2 structure reveals pioneer factor mechanism by DNA minor groove anchor competition”
# Where a chain is given by its changes, count along the chain named. Names may count otherwise.
# B1: 60 (nucleosome)
# DNA 1: ATCCTGGAGAATCCCGGTGCCGAGGCCGCTCAATTGGTCGTAGACAGCTCTAGCACCGCTTATCAAGGCCAACGCGCTGTCCCCCGCGTTTTAACCGCCAAGGGGATTACTCCCTAGTCTCCAGGCACGTGTCAGATATATACATCCTGTGAT
# DNA 2: ATCACAGGATGTATATATCTGACACGTGCCTGGAGACTAGGGAGTAATCCCCTTGGCGGTTAAAACGCGGGGGACAGCGCGTTGGCCTTGATAAGCGGTGCTAGAGCTGTCTACGACCAATTGAGCGGCCTCGGCACCGGGATTCTCCAGGAT
# modifications: reconstituted with mouse histones H2A, H2B, H3.3 and H4
# B2: 53 (nucleosome)
# DNA 1: ATCCTGGAGAATCCCGGTGCCGAGGCCGCTCAATTGGTCGTAGACAGCTCTAGCATCAAGGCCACGCACGTACGCGCTGTCCCCCGCGTTTTAACCGCCAAGGGGATTACTCCCTAGTCTCCAGGCACGTGTCAGATATATACATCCTGTGAT
# DNA 2: ATCACAGGATGTATATATCTGACACGTGCCTGGAGACTAGGGAGTAATCCCCTTGGCGGTTAAAACGCGGGGGACAGCGCGTACGTGCGTGGCCTTGATGCTAGAGCTGTCTACGACCAATTGAGCGGCCTCGGCACCGGGATTCTCCAGGAT
# modifications: reconstituted with mouse histones H2A, H2B, H3.3 and H4
# B3: 59 (nucleosome)
# DNA 1: B1 DNA 1 with A62T, T63C, C64A, A66G, G68C, C70A, A71T
# DNA 2: B1 DNA 2 with T83A, G84T, C86G, T88C, G90T, A91G, T92A
# modifications: reconstituted with mouse histones H2A, H2B, H3.3 and H4
# B4: 54 (nucleosome)
# DNA 1: B2 DNA 1 with T56C, C57T, A58C, G60A, C62G, A64C, C65A
# DNA 2: B2 DNA 2 with G89T, T90G, G92C, C94T, T96G, G97A, A98G
# modifications: reconstituted with mouse histones H2A, H2B, H3.3 and H4
# B5: 57 (nucleosome)
# DNA 1: B1 DNA 1 with T61C, T63A, C64G, A65G, A66C, G67C, G68A, C70G, A71T
# DNA 2: B1 DNA 2 with T83A, G84C, C86T, C87G, T88G, T89C, G90C, A91T, A93G
# modifications: reconstituted with mouse histones H2A, H2B, H3.3 and H4
# B6: 58 (nucleosome)
# DNA 1: B2 DNA 1 with T56C, A58G, A59C, G60T, G61T, C63A, C65G, A68C, C69A
# DNA 2: B2 DNA 2 with G85T, T86G, G89C, G91T, C93A, C94A, T95G, T96C, A98G
# modifications: reconstituted with mouse histones H2A, H2B, H3.3 and H4
# B7: 56 (nucleosome)
# DNA 1: B2 DNA 1 with T56C, A58G, A59T, G60C, G61A, C62A, C63G, A64G, G66C, C67A
# DNA 2: B2 DNA 2 with G87T, C88G, T90C, G91C, G92T, C93T, C94G, T95A, T96C, A98G
# modifications: reconstituted with mouse histones H2A, H2B, H3.3 and H4
# B8: 55 (nucleosome)
# DNA 1: B2 DNA 1 with T56C, A58T, A59C, G60A, G61A, C62G, C63G, A64C, G66A
# DNA 2: B2 DNA 2 with C88T, T90G, G91C, G92C, C93T, C94T, T95G, T96A, A98G
# modifications: reconstituted with mouse histones H2A, H2B, H3.3 and H4
# Tests used:
# [1] = target: NR5A2 wild type;histone octamer (Homo sapiens;, UniProt O00482;C0HKE1;Q6ZWY9;P84244;P62806 1-541;2-130;2-126;2-136;2-103, |); assay: SeEN-seq (EMSA of nucleosome library followed by sequencing); 0.8 uM human NR5A2; 20 mM Tris-HCl pH 7.5, 120 mM NaCl, 1 mM MgCl2, 10 uM ZnCl2, 1 mM DTT, 100 ug/ml BSA, room temperature, 30 min; 0.1 uM nucleosome library; high values mean tight binding
# [2] = target: mouse Nr5a2 wild type;histone octamer (Mus musculus;, UniProt P45448;C0HKE1;Q6ZWY9;P84244;P62806 1-560;2-130;2-126;2-136;2-103, |); assay: SeEN-seq (EMSA of nucleosome library followed by sequencing); 1.2 uM mouse Nr5a2; 20 mM Tris-HCl pH 7.5, 120 mM NaCl, 1 mM MgCl2, 10 uM ZnCl2, 1 mM DTT, 100 ug/ml BSA, room temperature, 30 min; 0.1 uM nucleosome library; high values mean tight binding
Binder,binding signal [1],binding signal [2]
B1,"0.819 log2 enrichment (bound/unbound, relative to Widom 601)","0.573 log2 enrichment (bound/unbound, relative to Widom 601)"
B2,"1.03 log2 enrichment (bound/unbound, relative to Widom 601)","1.17 log2 enrichment (bound/unbound, relative to Widom 601)"
B3,"0.92 log2 enrichment (bound/unbound, relative to Widom 601)","0.823 log2 enrichment (bound/unbound, relative to Widom 601)"
B4,"0.993 log2 enrichment (bound/unbound, relative to Widom 601)","1 log2 enrichment (bound/unbound, relative to Widom 601)"
B5,"0.552 log2 enrichment (bound/unbound, relative to Widom 601)","0.504 log2 enrichment (bound/unbound, relative to Widom 601)"
B6,"0.651 log2 enrichment (bound/unbound, relative to Widom 601)","0.747 log2 enrichment (bound/unbound, relative to Widom 601)"
B7,"0.684 log2 enrichment (bound/unbound, relative to Widom 601)","0.45 log2 enrichment (bound/unbound, relative to Widom 601)"
B8,"1.2 log2 enrichment (bound/unbound, relative to Widom 601)","0.957 log2 enrichment (bound/unbound, relative to Widom 601)"
